# Integrin act MD – activators of alpha7 integrin expression for muscular dystrophy; alpha7betagal myoblasts, beta-gal FDG fluorescence, 48 h; Potency, µM (top dose mostly 38.3 µM), inactives show top-dose activation, usual class: activators; 350,000 compounds, 0.064% hits; AID 624291;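 further: potency means the concentration at half of the fitted maximal effect; 100% = response of the positive control SU9516; nearly all actives have a fitted effect of over 60% in size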
#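 Alpha7betagal+/- myoblasts (passage 13) were plated 16-24 hr, then exposed to compounds (1:260 dilution of DMSO stock) for 48 hours at 37C. After MPER lysis, β-galactosidase reporter activity was read as FDG fluorescence (ex 480/em 540) after 30 minutes.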
# Gal4-VP16 FLuc – counter-screen for ROR gamma inhibitors: Gal4-VP16 reporter; Drosophila S2 Gal4-VP16 UAS-luciferase, luminescence, 20 h; Potency, µM (series often up to 53.6 µM), inactives show at the highest dose activity, negative = inhibition, hits mostly inhibitors; 310,000 compounds, 3.5% hits; AID 2546;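 further: Gal4-VP16 expression switched on by copper sulfate through the metallothionein promoter; potency means the concentration at half of the fitted maximal effect; on the % scale 0 is the no-effect control and ±100 the full control effect; nearly all actives have a fitted effect of over 50% in size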
# RORg inh – inhibitors of mouse ROR gamma transcriptional activity; 310,000 compounds, 5.4% hits; Potency, µM (highest dose often 53.6 µM), for inactives: at the highest dose activity change, negative = inhibition, actives largely listed as inhibitors; Drosophila S2 Gal4-RORgamma UAS-luciferase reporter, 20 h; P51450; AID 2551; further: potency means the concentration at half of the fitted maximal effect; on the % scale 0 is the no-effect control and ±100 the full control effect; nearly all actives have a fitted effect of over 60% in size
# Target sequence (P51450 whole entry, looked up, the tested form may be a part): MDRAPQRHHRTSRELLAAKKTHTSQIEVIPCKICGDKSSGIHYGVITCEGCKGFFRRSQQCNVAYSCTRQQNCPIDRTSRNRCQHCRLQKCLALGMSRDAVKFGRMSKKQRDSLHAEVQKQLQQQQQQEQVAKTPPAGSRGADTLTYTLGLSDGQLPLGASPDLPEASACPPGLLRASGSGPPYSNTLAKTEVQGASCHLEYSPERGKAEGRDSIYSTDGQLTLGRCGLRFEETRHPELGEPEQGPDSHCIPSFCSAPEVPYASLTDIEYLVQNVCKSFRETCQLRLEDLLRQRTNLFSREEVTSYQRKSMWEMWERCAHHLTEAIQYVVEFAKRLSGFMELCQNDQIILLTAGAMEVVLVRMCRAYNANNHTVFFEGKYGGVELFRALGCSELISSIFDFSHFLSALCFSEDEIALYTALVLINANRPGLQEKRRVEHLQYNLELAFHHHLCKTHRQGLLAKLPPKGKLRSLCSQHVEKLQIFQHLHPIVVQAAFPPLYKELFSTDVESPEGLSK
#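 Luciferase reporter read in Schneider cells carrying Gal4-RORγ (mouse) and UAS-Photinus luciferase; cells given compound 1 h before 700 uM copper sulfate induction, then incubated 20 h at ambient temperature.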
# Giardia kill – Giardia lamblia killing. Giardia lamblia trophozoite viability. activity change, % at 7.66 µM, hits read low. 340,000 compounds, 0.15% hits. AID 540267; in the data active means activity change below about -80%; inconclusive means between about -30% and that limit;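 further: parasites exposed to compound for two days anaerobically before the ATP read; on the % scale 0 is the no-effect control and ±100 the full control effect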
#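 Trophozoite viability was measured as ATP-dependent luminescence, read 15-30 min after reagent addition. Before that, parasites at 100 cells/well were exposed to compounds for 48 h, anaerobically, at 37 deg C.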
# ERG-DNA inh – inhibitors of human ERG Ets domain-DNA interaction; fluorescence polarization, His-ERG Ets domain / labelled DNA; Potency, µM (titrated, usually from 76.9 µM), inactives show top-dose FP activity, negative = inhibition, hits mostly inhibitors; 370,000 compounds, 0.028% hits; active means well fitted inhibition curve with a large enough effect in the polarisation, with a control signal flat; inconclusive means small, poorly fitted or top-dose-only effect, or effect the other way, or a change in a side signal; inactive means no such curve, though single readings can be large or run the other way; the % refers to the polarisation;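 further: polarization taken with two DNA probes labelled with fluorescein and Texas red; potency means the concentration at half of the fitted maximal effect; % of control where 0% means no effect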
#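 His-tagged ERG Ets domain (1 uM in the protein solution; 300mM KCl, 50mM Tris-HCl, 1mM EDTA, 1mM DTT, pH 7.5) received compound, then a probe mix of 5 nM fluorescein-DNA and 100nM Texas-615-DNA. Fluorescence polarization was read for both dyes.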
# An asterisk follows results filed as active; ? = inconclusive; / = not tested or not shown; [ ] = dose if it differs, or a comment. The full list was thinned out, with hits kept by preference. Unless noted, the call rests on the fitted dose curve; in most records, active means well fitted curve in the direction sought with a large enough effect; inconclusive means small, poorly fitted or top-dose-only effect, or another doubt; inactive means no such curve, though single readings can be large; an effect the other way counts as inactive or inconclusive.
SMILES,Integrin act MD,Gal4-VP16 FLuc,RORg inh,Giardia kill,ERG-DNA inh
COc1ccc(Cl)cc1NC(=O)CCc1ccccc1,18%,-3%,6%,10,0%
O=C(N/N=C/c1ccco1)c1cc(-c2ccccc2)nc2ccccc12,?,10µM*,7.1µM*,7,5%
COc1ccc(CCC(C)N(C)Cc2ccccc2)cc1 (centres undefined),-1%,-2%,0%,24,-16%
O=C(CCCN1C(=O)/C(=C/c2ccccc2)SC1=S)NCCCn1ccnc1,9%,4.5µM*,5µM*,35,-1%
O=C(N/N=C1/CC(c2ccccc2)Oc2ccccc21)C1CC1 (centres undefined),-2%,-15%,11µM*,-2,/
Cc1ccc(Cl)cc1NC(=O)c1ccccc1OCC(=O)Nc1ccc(Cl)cc1,-43%,11µM*,?,0,-7%
N#C/C(=C\c1cccs1)C(=O)Nc1nccs1,8%,?,7.1µM*,-3,15%
CC(C)c1ccc(C(CC(=O)O)N2Cc3ccccc3C2=O)cc1 (centres undefined),9%,-6%,4%,-5,7%
Fc1ccc(CNC(=S)Nc2ccc(Cl)cc2Cl)cc1,-26%,5.6µM*,4µM*,-16,4%
CSc1nsc(NC(=O)Cc2ccccc2)n1,-19%,7.1µM*,?,-7,/
COc1ccc(-c2nnc(SCC(=O)c3ccc[nH]3)o2)cc1,-6%,?,?,6,-1%
O=C(N/N=C/c1c[nH]c2ccccc12)c1cccc([N+](=O)[O-])c1,-13%,?,13µM*,-6,1%
CCOc1ccc(NC(=O)CSc2nc(C)c(C(=O)Nc3ccccc3)c(-c3ccc(Cl)cc3)c2C#N)cc1,/,/,/,/,5%
Cc1cccc(Cc2cnc(N3C(=N)SC(C)C3=O)s2)c1 (centres undefined),-68%,1.1µM*,0.35µM*,-1,-5%
O=C(NCCCc1nc2ccccc2n1Cc1ccccc1Cl)C1CCCCC1,/,/,/,/,6%
Cc1cccc(NC(=O)CCCN2C(=S)NC(C)(C)CC2C)c1C (centres undefined),-14%,-24%,11µM*,-8,-5%
CC(C)(C)n1nc2c(c1NC(=O)c1cc3ccccc3o1)CS(=O)(=O)C2,-18%,-3%,20%,25,-4%
CCC(=O)N1CCc2cc(S(=O)(=O)CCC(=O)N3CCN(c4ccccc4Cl)CC3)ccc21,/,/,/,/,-10%
O=C(CN1C(=O)NC2(CCCC2)C1=O)NCc1ccccc1,14%,/,/,-7,5%
c1ccc(-c2nc3cc4ccccc4cc3[nH]2)nc1,9%,3.2µM*,2.8µM*,?,-7%
CCN(c1ccccc1)S(=O)(=O)c1ccc2[nH]cc(C(=O)NCc3ccc(C)cc3)c(=O)c2c1,/,/,/,/,1%
Cc1cccc(-c2nc(Cn3c(=O)cc(-c4ccccc4)c4c(C)nn(C)c43)c(C)o2)c1,/,/,/,/,-1%
CNS(=O)(=O)c1cccc(C(=O)OCC(=O)Nc2ccc(N3CCCCC3)cc2)c1,15%,0%,?,3,9%
Brc1ccc(-c2ccc(/C=N/Nc3nncc(-c4ccccc4)n3)o2)cc1,7%,1.3µM*,0.89µM*,7,1%
CCn1cnc2c([N+](=O)[O-])c(NS(=O)(=O)c3ccc(C)cc3)ccc21,15%,/,/,-88*,3%
O=Cc1ccc(O)c2ncccc12,-65%,0.56µM*,1µM*,29,13%
CC(C)CC(/C(O)=C(\C#N)c1nc2ccccc2[nH]1)N1C(=O)c2ccccc2C1=O (centres undefined),-25%,20µM*,7.9µM*,-21,5%
Cc1c(C(c2cccc(Br)c2)c2c(C)n(C)n(-c3ccccc3)c2=O)c(=O)n(-c2ccccc2)n1C,-24%,-9%,-6%,-3,1%
Cc1cnc(NC(=O)c2cc3c(s2)CCCC3)s1,11%,7.1µM*,2µM*,?,-6%

# Screening data from PubChem.
